Where a name gives a salt, the structure may show the parent alone. Unmarked numbers belong to inactive results.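 Rule for the calls: active = log2 fold change beyond 2 SD from the library mean after excluding viability outliers; inactive = within 2 SD.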
target: PARP1 L713F-nLuc biosensor (HCT116) (UniProt P09874); assay: PARP1 L713F-nLuc/akaLuc ratio relative to DMSO control (biosensor stabilization) (fold change); higher = more PARP1 biosensor stabilization (target engagement / stabilizer), active = hit call of the paper; details: stock concentration (mM; final µM = stock mM x 1): 10; 24 h
Sequence (P09874 whole entry L713F, looked up): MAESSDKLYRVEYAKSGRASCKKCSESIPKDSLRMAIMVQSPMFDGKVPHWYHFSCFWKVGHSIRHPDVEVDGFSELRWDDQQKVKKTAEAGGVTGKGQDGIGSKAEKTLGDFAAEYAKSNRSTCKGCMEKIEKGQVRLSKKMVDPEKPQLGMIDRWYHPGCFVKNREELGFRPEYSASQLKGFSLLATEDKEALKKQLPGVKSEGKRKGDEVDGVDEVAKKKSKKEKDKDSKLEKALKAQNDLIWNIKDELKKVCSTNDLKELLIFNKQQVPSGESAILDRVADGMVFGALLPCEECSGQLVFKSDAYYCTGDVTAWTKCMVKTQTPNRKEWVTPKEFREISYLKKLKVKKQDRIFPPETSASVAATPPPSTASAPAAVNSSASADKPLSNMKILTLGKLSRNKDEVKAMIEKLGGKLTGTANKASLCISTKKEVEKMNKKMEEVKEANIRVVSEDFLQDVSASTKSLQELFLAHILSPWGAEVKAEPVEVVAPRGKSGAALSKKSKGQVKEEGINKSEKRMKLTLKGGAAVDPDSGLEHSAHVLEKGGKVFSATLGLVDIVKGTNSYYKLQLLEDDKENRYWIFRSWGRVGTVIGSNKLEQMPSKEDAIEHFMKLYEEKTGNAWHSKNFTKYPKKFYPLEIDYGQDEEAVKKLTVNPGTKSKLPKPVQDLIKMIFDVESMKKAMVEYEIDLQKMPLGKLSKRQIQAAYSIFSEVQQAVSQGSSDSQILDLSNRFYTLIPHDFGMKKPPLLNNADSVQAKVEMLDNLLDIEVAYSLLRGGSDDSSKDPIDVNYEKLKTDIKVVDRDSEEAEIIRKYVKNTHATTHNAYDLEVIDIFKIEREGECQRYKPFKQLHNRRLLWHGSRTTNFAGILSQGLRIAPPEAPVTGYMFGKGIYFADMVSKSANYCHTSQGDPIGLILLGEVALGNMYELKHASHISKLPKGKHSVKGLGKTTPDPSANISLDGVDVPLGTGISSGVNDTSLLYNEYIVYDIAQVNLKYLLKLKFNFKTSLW

Compound	PARP1 L713F-nLuc/akaLuc ratio
COc1cc(C(=O)N2C[C@H](N)CC[C@@H]2C)cc2nc(-c3cc4cccnc4n3CC3CC3)n(C)c12 [BMS-P5 (free base)]	0.878
CC(C)N(CCCNC(=O)Nc1ccc(C(C)(C)C)cc1)C[C@H]1O[C@@H](n2ccc3c(N)ncnc32)[C@H](O)[C@@H]1O	2.19
C#Cc1cccc(Nc2ncnc3cc(OCCOC)c(OCCOC)cc23)c1 [Erlotinib]	0.565
CS(=O)(=O)CCNCc1ccc(-c2ccc3ncnc(Nc4ccc(OCc5cccc(F)c5)c(Cl)c4)c3c2)o1 [Lapatinib]	0.617
COc1cc2c(NC3CCN(C(C)C)CC3)nc(N3CCC(F)(F)CC3)nc2cc1OCCCN1CCCC1	1.03
Cc1ccc(NC(=O)c2ccc(CN3CC[C@H](N(C)C)C3)c(C(F)(F)F)c2)cc1Nc1nccc(-c2cncnc2)n1 [Bafetinib (INNO-406)]	0.726
COC(=O)/C=C/c1ccccc1 [Methyl cinnamate]	1.29
Nc1nc2cc(-c3ccc4ncc(C(=O)N5CCOCC5)n4c3)ccc2o1 [Serabelisib (INK-1117,MLN-1117,TAK-117)]	1.31
O=C(O)CNC(=O)C1=C(O)CCN(Cc2ccc(Oc3ccc(Cl)cc3)nc2)C1=O	1.22
O=C(O)CCNc1cc(N2CCc3ccccc3CC2)nc(-c2ccccn2)n1	0.92
CN(C)[C@H]1CN(C2CCc3cccc(F)c32)C[C@@H]1c1ccc(N2CCN(S(C)(=O)=O)CC2)cc1 (some centres not stated)	4.18 (active)
COc1cc2nc(N3CCCN(C)CC3)nc(NC3CCN(Cc4ccccc4)CC3)c2cc1OC	0.488
N#Cc1c(N2CCCC2)nc(N)c2c(N)nc(N3CCCC3)cc12	1.1
Cc1nn(C)cc1-c1nc2c(N3CCN(Cc4ccc(Cl)cc4)CC3)c(Cl)cnc2[nH]1	0.979
O=c1[nH]c(CSC2CCC(O)CC2)nc2cc(OCC3CC3)cc(F)c12 (configuration not stated)	1.21
N#CCNC(=O)c1ccc(-c2ccnc(Nc3ccc(N4CCOCC4)cc3)n2)cc1 [Momelotinib]	0.661
C[C@@H]1CN(CC(=O)Nc2ccc3c(c2)Cc2cccc(-c4cc(=O)cc(N5CCOCC5)o4)c2S3)C[C@H](C)O1	0.788
C[C@H](Nc1cc(-c2cnn(C)c2)cc(Nc2cnccn2)n1)c1ccc(F)cc1 [Ilginatinib (maleate)]	0.614
N#CC[C@H](C1CCCC1)n1cc(-c2ncnc3[nH]ccc23)cn1 [Ruxolitinib]	0.544
C=C(c1ccc(C(=O)O)cc1)c1cc2c(cc1C)C(C)(C)CCC2(C)C [Bexarotene]	0.719
CCN(CC)C(=O)c1ccc(Nc2nc(OCC3CCCCC3)c3[nH]cnc3n2)cc1	0.71
CC[C@]1(O)C[C@@H]2CN(CCc3c([nH]c4ccccc34)[C@@](C(=O)OC)(c3cc4c(cc3OC)N(C)[C@H]3[C@@](O)(C(=O)OC)[C@H](OC(C)=O)[C@]5(CC)C=CCN6CC[C@]43[C@@H]65)C2)C1 [Vinblastine sulfate]	1.03
O=C(c1cncc(Br)c1)N1CCC(N2CCCC2)CC1	1.73
Cc1ccc(=O)n(-c2ccccc2)c1 [Pirfenidone]	0.824
COc1cc(OC)cc(N(CCNC(C)C)c2ccc3ncc(-c4cnn(C)c4)nc3c2)c1	1.09
CCCOc1ccn2c(C(C)=O)cc(-c3ccccc3S(C)(=O)=O)c2c1	0.733
CC(C)N(C[C@H]1O[C@@H](n2cnc3c(N)ncnc32)[C@H](O)[C@@H]1O)[C@H]1C[C@@H](CCc2nc3cc(C(C)(C)C)ccc3[nH]2)C1 [Pinometostat]	0.649
